# In PubChem BioAssay AID1159580 (chemical genetic matrix, 2015):
# The campaign covered roughly 5,500 compounds. About 2,000 (36%) were called active. Roughly 18% stayed inconclusive and do not appear here. Some of the results follow. Values without a mark were called inactive. No stated cut-off is given here; in the data, active means normalized growth mostly below about 0.91 (no sharp cut-off); inconclusive means no clear call, values can overlap the other calls; inactive means mostly above about 0.92.
# Experiment: chemical genetic growth profiling, strain panel (AID 1159580);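 further: tested at 20 µM; growth read once vehicle control cultures reached saturation at 30 °C; 1 = growth at the plate median or of vehicle wells; lower values mean less growth of the strain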
# Details: growth OD
# [1] = S. cerevisiae deletion strains, locus YDL101C, strain DUN1, hits give low values
# [2] = S. cerevisiae deletion strains, locus YHR030C, strain SLT2, hits give low values
# [3] = S. cerevisiae deletion strains, locus YAL013W, strain DEP1, hits give low values
# [4] = S. cerevisiae deletion strains, locus YBR229C, strain ROT2, hits give low values
# [5] = S. cerevisiae deletion strains, locus YCL061C, strain MRC1, hits give low values
# [6] = S. cerevisiae deletion strains, locus YDL134C, strain PPH21, hits give low values
# [7] = S. cerevisiae deletion strains, locus YDR150W, strain NUM1, hits give low values
# [8] = S. cerevisiae deletion strains, locus YEL061C, strain CIN8, hits give low values
# [9] = S. cerevisiae deletion strains, locus YGR078C, strain PAC10, hits give low values
# [10] = S. cerevisiae deletion strains, locus YGR229C, strain SMI1, hits give low values
# [11] = S. cerevisiae deletion strains, locus YHR087W, strain rtc3, hits give low values
# [12] = S. cerevisiae deletion strains, locus YJR043C, strain POL32, hits give low values
# [13] = S. cerevisiae deletion strains, locus YJR075W, strain HOC1, hits give low values
# [14] = S. cerevisiae deletion strains, locus YKL190W, strain CNB1, hits give low values
# [15] = S. cerevisiae deletion strains, locus YLR039C, strain RIC1, hits give low values
# [16] = S. cerevisiae deletion strains, locus YLR058C, strain SHM2 (second series), hits give low values
# [17] = S. cerevisiae deletion strains, locus YLR085C, strain ARP6, hits give low values
# [18] = S. cerevisiae deletion strains, locus YLR262C, strain YPT6, hits give low values
# [19] = S. cerevisiae deletion strains, locus YML094W, strain GIM5, hits give low values
# [20] = S. cerevisiae deletion strains, locus YMR219W, strain ESC1, hits give low values
# [21] = S. cerevisiae deletion strains, locus YMR263W, strain SAP30, hits give low values
# [22] = S. cerevisiae deletion strains, locus YNL153C, strain GIM3, hits give low values
# [23] = S. cerevisiae deletion strains, locus YNL298W, strain CLA4 (second series), hits give low values
# [24] = S. cerevisiae deletion strains, locus YNL322C, strain KRE1, hits give low values
# [25] = S. cerevisiae deletion strains, locus YNR030W, strain Alg12, hits give low values
# [26] = S. cerevisiae deletion strains, locus YPL055C, strain LGE1, hits give low values
# [27] = S. cerevisiae deletion strains, locus YPL241C, strain CIN2, hits give low values
# [28] = S. cerevisiae deletion strains, locus YPR135W, strain CTF4, hits give low values
# [29] = S. cerevisiae strains, strain wild type, hits give low values
compound,measurement,setting,value
CN(C)/C=C1\CSc2ccc(Cl)cc2C1=O,normalized growth,"S. cerevisiae deletion strains, locus YAR019C, strain CDC15, hits give low values",0.927
same,normalized growth,"S. cerevisiae deletion strains, locus YBL105C, strain PKC1, hits give low values",0.957
same,normalized growth,"S. cerevisiae deletion strains, locus YBR135W, strain CKS1, hits give low values",0.965
same,normalized growth,"S. cerevisiae deletion strains, locus YBR136W, strain MEC1, hits give low values",0.949
same,normalized growth,"S. cerevisiae deletion strains, locus YBR160W, strain CDC28, hits give low values",0.95
same,normalized growth,"S. cerevisiae deletion strains, locus YDL017W, strain CDC7, hits give low values",0.953
same,normalized growth,"S. cerevisiae deletion strains, locus YDL028C, strain MPS1, hits give low values",0.953
same,normalized growth,[1],0.975
same,normalized growth,"S. cerevisiae deletion strains, locus YDL108W, strain KIN28, hits give low values",0.947
same,normalized growth,"S. cerevisiae deletion strains, locus YDL132W, strain cdc53, hits give low values",0.956
same,normalized growth,"S. cerevisiae deletion strains, locus YDL214C, strain PRR2, hits give low values",0.763
same,normalized growth,"S. cerevisiae deletion strains, locus YDR052C, strain DBF4, hits give low values",0.967
same,normalized growth,"S. cerevisiae deletion strains, locus YDR054C, strain cdc34, hits give low values",0.94
same,normalized growth,"S. cerevisiae deletion strains, locus YDR226W, strain ADK1, hits give low values",0.947
same,normalized growth,"S. cerevisiae deletion strains, locus YDR477W, strain SNF1, hits give low values",0.832
same,normalized growth,"S. cerevisiae deletion strains, locus YER123W, strain YCK3, hits give low values",0.565 (active)
same,normalized growth,"S. cerevisiae deletion strains, locus YER133W, strain GLC7, hits give low values",0.811
same,normalized growth,"S. cerevisiae deletion strains, locus YFL009W, strain cdc4, hits give low values",0.944
same,normalized growth,"S. cerevisiae deletion strains, locus YFL029C, strain CAK1, hits give low values",0.932
same,normalized growth,"S. cerevisiae deletion strains, locus YFR003C, strain YPI1, hits give low values",0.952
same,normalized growth,"S. cerevisiae deletion strains, locus YFR019W, strain FAB1, hits give low values",0.771 (active)
same,normalized growth,"S. cerevisiae deletion strains, locus YFR028C, strain CDC14, hits give low values",0.942
same,normalized growth,"S. cerevisiae deletion strains, locus YGR040W, strain KSS1, hits give low values",0.832
same,normalized growth,"S. cerevisiae deletion strains, locus YGR052W, strain FMP48, hits give low values",0.799
same,normalized growth,"S. cerevisiae deletion strains, locus YGR092W, strain DBF2, hits give low values",0.824
same,normalized growth,[2],0.311 (active)
same,normalized growth,"S. cerevisiae deletion strains, locus YHR079C, strain IRE1, hits give low values",0.555
same,normalized growth,"S. cerevisiae deletion strains, locus YHR082C, strain KSP1, hits give low values",0.758
same,normalized growth,"S. cerevisiae deletion strains, locus YHR205W, strain SCH9, hits give low values",0.75
same,normalized growth,"S. cerevisiae deletion strains, locus YIL147C, strain SLN1, hits give low values",0.928
same,normalized growth,"S. cerevisiae deletion strains, locus YJL095W, strain BCK1, hits give low values",0.444 (active)
same,normalized growth,"S. cerevisiae deletion strains, locus YJL128C, strain PBS2, hits give low values",1.01
same,normalized growth,"S. cerevisiae deletion strains, locus YJL157C, strain FAR1, hits give low values",0.775
same,normalized growth,"S. cerevisiae deletion strains, locus YJR016C, strain ILV3, hits give low values",0.965
same,normalized growth,"S. cerevisiae deletion strains, locus YJR066W, strain TOR1 (second series), hits give low values",0.728
same,normalized growth,"S. cerevisiae deletion strains, locus YJR066W, strain TOR1, hits give low values",0.633
same,normalized growth,"S. cerevisiae deletion strains, locus YKL048C, strain ELM1, hits give low values",0.937
same,normalized growth,"S. cerevisiae deletion strains, locus YKL067W, strain YNK1, hits give low values",0.771
same,normalized growth,"S. cerevisiae deletion strains, locus YKL101W, strain HSL1, hits give low values",0.861
same,normalized growth,"S. cerevisiae deletion strains, locus YKL193C, strain SDS22, hits give low values",0.938
same,normalized growth,"S. cerevisiae deletion strains, locus YKL203C, strain TOR2, hits give low values",0.886
same,normalized growth,"S. cerevisiae deletion strains, locus YLR113W, strain HOG1, hits give low values",0.537 (active)
same,normalized growth,"S. cerevisiae deletion strains, locus YLR133W, strain CKI1, hits give low values",0.799
same,normalized growth,"S. cerevisiae deletion strains, locus YLR403W, strain SFP1, hits give low values",0.792
same,normalized growth,"S. cerevisiae deletion strains, locus YML070W, strain DAK1, hits give low values",0.618 (active)
same,normalized growth,"S. cerevisiae deletion strains, locus YMR001C, strain CDC5, hits give low values",0.941
same,normalized growth,"S. cerevisiae deletion strains, locus YMR205C, strain PFK2 (second series), hits give low values",0.872
same,normalized growth,"S. cerevisiae deletion strains, locus YMR277W, strain FCP1, hits give low values",0.943
same,normalized growth,"S. cerevisiae deletion strains, locus YNL006W, strain LST8, hits give low values",0.952
same,normalized growth,"S. cerevisiae deletion strains, locus YNL020C, strain ARK1, hits give low values",0.817
same,normalized growth,"S. cerevisiae deletion strains, locus YNL161W, strain CBK1, hits give low values",0.955
same,normalized growth,"S. cerevisiae deletion strains, locus YNL183C, strain NPR1, hits give low values",0.559
same,normalized growth,"S. cerevisiae deletion strains, locus YNL207W, strain RIO2, hits give low values",0.922
same,normalized growth,"S. cerevisiae deletion strains, locus YNL222W, strain SSU72, hits give low values",0.955
same,normalized growth,"S. cerevisiae deletion strains, locus YNL307C, strain MCK1 (second series), hits give low values",0.822
same,normalized growth,"S. cerevisiae deletion strains, locus YOL078W, strain AVO1, hits give low values",0.95
same,normalized growth,"S. cerevisiae deletion strains, locus YOL136C, strain PFK27, hits give low values",0.691
same,normalized growth,"S. cerevisiae deletion strains, locus YOR061W, strain CKA2, hits give low values",0.831
same,normalized growth,"S. cerevisiae deletion strains, locus YOR119C, strain RIO1, hits give low values",0.862
same,normalized growth,"S. cerevisiae deletion strains, locus YOR231W, strain MKK1, hits give low values",0.595
same,normalized growth,"S. cerevisiae deletion strains, locus YOR329C, strain SCD5, hits give low values",0.953
same,normalized growth,"S. cerevisiae deletion strains, locus YPL031C, strain PHO85, hits give low values",0.825
same,normalized growth,"S. cerevisiae deletion strains, locus YPL153C, strain RAD53, hits give low values",0.752
same,normalized growth,"S. cerevisiae deletion strains, locus YPL204W, strain HRR25, hits give low values",0.802
same,normalized growth,"S. cerevisiae deletion strains, locus YPL209C, strain IPL1, hits give low values",0.954
same,normalized growth,"S. cerevisiae deletion strains, locus YPL256C, strain CLN2, hits give low values",0.627 (active)
same,normalized growth,"S. cerevisiae deletion strains, locus YPR025C, strain CCL1, hits give low values",0.962
same,normalized growth,"S. cerevisiae deletion strains, locus YPR106W, strain ISR1, hits give low values",0.95
same,normalized growth,"S. cerevisiae deletion strains, locus YPR111W, strain DBF20, hits give low values",0.947
same,normalized growth,"S. cerevisiae deletion strains, strain NNK1, hits give low values",0.941
same,normalized growth,"S. cerevisiae deletion strains, strain TSCII, hits give low values",0.942
Cc1nnsc1C(=O)O/N=C1/CCSc2ccc(F)cc21,normalized growth,[3],0.975
same,normalized growth,[4],0.969
same,normalized growth,[5],0.994
same,normalized growth,[1],0.967
same,normalized growth,[6],0.982
same,normalized growth,[7],0.973
same,normalized growth,[8],0.943
same,normalized growth,[9],0.973
same,normalized growth,[10],0.983
same,normalized growth,[2],0.775
same,normalized growth,[11],0.966
same,normalized growth,"S. cerevisiae deletion strains, locus YJL187C, strain SWE1, hits give low values",0.996
same,normalized growth,[12],0.984
same,normalized growth,[13],0.994
same,normalized growth,[14],0.98
same,normalized growth,[15],0.848
same,normalized growth,[16],0.985
same,normalized growth,[17],0.856
same,normalized growth,[18],0.878
same,normalized growth,[19],0.932
same,normalized growth,[20],0.988
same,normalized growth,[21],0.989
same,normalized growth,"S. cerevisiae deletion strains, locus YNL128W, strain TEP1, hits give low values",1
same,normalized growth,[22],0.971
same,normalized growth,[23],0.973
same,normalized growth,[24],0.979
same,normalized growth,[25],0.945
same,normalized growth,"S. cerevisiae deletion strains, locus YOL006C, strain TOP1, hits give low values",0.981
same,normalized growth,[26],0.956
same,normalized growth,[27],0.997
same,normalized growth,[28],0.874
same,normalized growth,[29],0.978
CN(C)/C=C1\CSc2ccc(F)cc2C1=O,normalized growth,[3],0.909 (active)
same,normalized growth,[4],0.719 (active)
same,normalized growth,[5],0.812 (active)
same,normalized growth,[1],0.291 (active)
same,normalized growth,[6],0.119 (active)
same,normalized growth,[7],0.885
same,normalized growth,[8],0.613 (active)
same,normalized growth,[9],0.787 (active)
same,normalized growth,[10],0.861 (active)
same,normalized growth,[2],0.102 (active)
same,normalized growth,[11],0.753 (active)
same,normalized growth,[12],0.908 (active)
same,normalized growth,[13],0.74 (active)
same,normalized growth,[14],0.0876 (active)
same,normalized growth,[15],0.429 (active)
same,normalized growth,[16],1.01
same,normalized growth,[17],0.154 (active)
same,normalized growth,[18],0.517 (active)
same,normalized growth,[19],0.658 (active)
same,normalized growth,[20],0.821 (active)
same,normalized growth,[21],0.903 (active)
same,normalized growth,"S. cerevisiae deletion strains, locus YMR307W, strain GAS1, hits give low values",0.291 (active)
same,normalized growth,[22],0.852 (active)
same,normalized growth,[23],0.415 (active)
same,normalized growth,[24],0.995
same,normalized growth,[25],0.119 (active)
same,normalized growth,[26],0.787 (active)
same,normalized growth,[27],0.103 (active)
same,normalized growth,[28],0.303 (active)
same,normalized growth,[29],0.491 (active)
